# HT1080-NT tox – kills 2HG-producing HT-1080-NT fibrosarcoma cells. HT-1080-NT fibrosarcoma viability, CellTiter-Glo ATP luminescence, 48 h. 360,000 tested, 1.6% active. Potency, µM (titrated, usually from 46.1 µM), inactives show top-dose activity, negative = less viability, actives largely listed as cytotoxic;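 further: NT is the 2HG producing partner of a matched IDH1 knockdown line; potency means the concentration at half of the fitted maximal effect; 0% = DMSO-treated cells and -100% = media-only wells without cells; nearly all actives have a fitted effect of over 55% in size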
#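 HT-1080-NT fibrosarcoma cells (2HG-overproducing), 750 cells/well in RPMI with 5% FBS, dosed after 2 h and incubated 48 h at 37C. CellTiter-Glo luminescence normalized to DMSO and no-cell wells; concentration-response curves fitted and classed.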
# HT1080 IDH1KD tx – HT-1080 IDH1 knockdown cell toxicity (counter line); AID 686971; 360,000 tested, 2% active; Potency, µM (series often up to 46.1 µM), without a hit: at the highest dose activity, negative = toxicity, usual class: cytotoxic; HT-1080 IDH1 knockdown viability, ATP luminescence, 48 h;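 further: potency means the concentration at half of the fitted maximal effect; 0% = DMSO wells and -100% = cell-free medium wells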
#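 Cytotoxicity counter-line: IDH1KD HT-1080, 48 h, CellTiter-Glo. Curves classed by r2, magnitude and activity.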
# IL-1B inflam inh – inflammasome signaling inhibition, IL-1 beta readout; THP-1 LPS/ATP IL-1B secretion, AlphaLISA, 16 h; active compounds read low; activity change, % at 57.5 µM; 360,000 tested, 4.7% active; AID 743279; in the data active means activity change below about -50%; inconclusive means mostly about -30% to -49%
#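 THP-1 cells pretreated 1 hr with compounds (up to 57.5 uM final), then stimulated with LPS (250 ng/mL final) plus ATP (1.25 mM final); secreted IL-1B measured by AlphaLISA after 16 hr, decreased signal indicating inhibition.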
# DT40 TDP1 no CPT – qHTS for Inhibitors of human tyrosyl-DNA phosphodiesterase 1 (TDP1): qHTS in cells in absence of CPT; DT40 Tdp1-/- hTDP1 cells, no CPT, ATP luminescence, 48 h; Potency, µM (series often up to 46.2 µM), for inactives: at the highest dose activity change, negative = growth inhibition, actives largely listed as inhibitors; 420,000 tested, 15% active; AID 686978, 2013; further: potency means the concentration at half of the fitted maximal effect; nearly all actives have a fitted effect of over 55% in size
#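 Cells were dispensed at 400 per well, compounds added by pin tool, plates incubated ≥48 hr at 37 °C, then CellTiter-Glo added for 30 min at room temperature before luminescence reading. Line: DT40 Tdp1-/- complemented with hTDP1; camptothecin omitted.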
# TDP1 cell CPT – growth inhibition of DT40 Tdp1-/-;hTDP1 cells with camptothecin (screen for TDP1 inhibitors). chicken DT40 Tdp1-/-;hTDP1 cells + 20 nM CPT, ATP luminescence, 48 h. Potency, µM (top dose mostly 46.2 µM), inactives show at the highest dose activity change, negative = growth inhibition, most hits filed as inhibitors. 420,000 tested, 12% active; further: potency means the concentration at half of the fitted maximal effect; nearly all actives have a fitted effect of over 55% in size
#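 Cell growth measured by CellTiter-Glo luminescence after a minimum 48 h, 37 C compound exposure with 20 nM CPT in Tdp1-knockout DT40 cells stably expressing hTDP1, seeded 400/well; qHTS titration format.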
# Starred values were filed as active, the others as inactive; ? = inconclusive; . = no result given; ! = not active in a repeat; [ ] = dose if it differs, or a comment. Shown are actives, neighbours in structure and some others; about 19% of the full set was active somewhere. Unless noted, the call rests on the fitted dose curve; in most records, active means well fitted curve in the direction sought with a large enough effect; inconclusive means small, poorly fitted or top-dose-only effect, or another doubt; inactive means no such curve, though single readings can be large; an effect the other way counts as inactive or inconclusive. Unless noted, on the % scale 0 is the no-effect control and ±100 the full control effect.
SMILES,HT1080-NT tox,HT1080 IDH1KD tx,IL-1B inflam inh,DT40 TDP1 no CPT,TDP1 cell CPT
CN(Cc1ccccc1)C1CCCN(C(=O)COc2ccccc2Cl)C1 (configuration not stated),-8%,-2%,-8,16µM*,?
Nc1c(C(=O)OCc2ccccc2)c2nc3ccccc3nc2n1Cc1cccs1,?,?,-90*,?,?
COc1c(/C=C2/C(=O)NC(=O)N(C)C2=O)c(CCN(C)C(=O)c2ccccc2)cc2c1OCO2,6%,9%,13,-15%,0%
COc1cc2c(cc1OC)[C@@H]1C(=O)c3ccc(OC)c(CC=C(C)C)c3OC1CO2 (some centres not stated),.,.,.,1.6µM*,2.9µM*
O=C(Cc1ccccc1)N1CCN(Cc2ccc(Cl)cc2)CC1,2%,1%,7,?,?
O=C(COc1ccccc1Cl)N1CCN(CCc2ccccn2)CC1,.,.,.,-5%,-1%
Cc1ccccc1CN1C(=O)CN=C(c2ccccc2)c2cc(Cl)ccc21,.,.,.,18µM*,?
O=C(NCc1c(-n2cccc2)sc2c1CCCC2)Nc1cccc(C(F)(F)F)c1,.,.,.,4.1µM*,4.1µM*
CN(C)C(=S)SC(=S)N(C)C,.,.,.,0.84µM*,0.84µM*
Clc1ccc(C(Cn2ccnc2)OCc2csc3c(Cl)cccc23)c(Cl)c1 (configuration not stated),?,21µM*,-78*,13µM*,23µM*
CC(C)COP(=O)(OCC(C)C)C(Nc1ccccc1)c1ccccc1 (configuration not stated),18µM*,?,-58*,?,?
COc1ccc(/C=C/C(=O)NC(=S)N2C[C@H]3C[C@H](C2)c2cccc(=O)n2C3)cc1OC,3%,4%,0,0%,0%
CC(C)C(=O)c1cn(Cc2ccc(C#N)cc2)c2ccccc12,-3%,-28%,-10,?,29µM*
O=c1c2ccccc2nc(/C=C/c2ccc([N+](=O)[O-])o2)n1-c1ccc(O)cc1,?,2.6µM*,-88*,2.3µM*,2.3µM*
Cc1c(C=O)c2ccccc2n1Cc1cccc(F)c1,-3%,-11%,54,?,?
CCOC(=O)[C@]12Cc3cc4ccccc4cc3[C@H]1N(Cc1ccccc1)C(=O)c1cc(OC)ccc12,21µM*,15µM*,-109*,6.5µM*,8.2µM*
CNC(=O)Oc1cc2c(cc1C(C)(C)C)CCC2,-21%,-23%,-2,16µM*,16µM*
COC(=O)C1=C(c2ccc(OCc3ccccc3)cc2)C[C@@H]2CC[C@H]1N2C(=O)NCc1ccc(F)cc1,-23%,?,?,23µM*,15µM*
CN1CCC(=O)N(CCN=[N+]=[N-])CC1,14%,17%,16,10%,2%
C[C@H]1CCCC(=O)CCCCCc2cc(O)cc(O)c2C(=O)O1,?,?,25,18µM*,?
COC(=O)C1=C(c2cc3ccccc3o2)C[C@@H]2CC[C@H]1N2C,2%,-3%,0,-19%,-20%
O=C(c1ccc2c(c1)OCO2)C1CCCN(Cc2ccc(F)c(F)c2)C1 (configuration not stated),-4%,-11%,0,-24%,-19%

# Screening results (PubChem)
